Bioassay records: PubChem, National Center for Advancing Translational Sciences (NCATS)
Shown are actives, neighbours in structure and some others; about 5.9% of the full set was active somewhere.
KB-V1 cytotox = kills drug-selected multidrug resistant KB-V1 cells. KB-V1 MDR cells viability, CellTiter-Glo, 72 h. Potency, µM (series often up to 46.1 µM), actives largely listed as cytotoxic. hit rate 3.4% among 400,000; also: % is scaled to controls: 0 for no effect and ±100 for the full control effect; nearly all actives have a fitted effect of over 60% in size
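Cells of the MDR subline KB-V1 are plated, dosed with compound at multiple concentrations, and incubated 72 h at 37 degrees C; CellTiter-Glo is then added and luminescence read after 10 min.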
ATXN2 expr inh = reduces ATXN2 reporter expression in HEK-293 cells; HEK-293 ATXN2-luciferase reporter, luminescence, 24 h; Potency, µM (top dose mostly 57 µM), without a hit: at the top dose activity change, negative = inhibition, actives largely listed as inhibitors; hit rate 0.72% among 360,000; also: % is scaled to controls: 0 for no effect and ±100 for the full control effect; nearly all actives have a fitted effect of over 55% in size
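ATXN2-luciferase reporter cells (luciferase flanked by upstream and downstream ATXN2 gene portions) were treated 24 h at 37 °C with compounds at up to 57 uM. SteadyGlo luminescence gave expression; GF-AFC fluorescence gave viability.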
S2 tox = cell viability loss in ATXN counter-screen | S2 cells (HEK-293 line with an ATXN2-luciferase reporter) viability, CellTiter-Fluor protease fluorescence, 24 h | hit rate 0.49% among 400,000 | Potency, µM (titrated, usually from 56.7 µM), usual class: cytotoxic; also: nearly all actives have a fitted effect of over 40% in size
TGFb inhibitor = TGF-b pathway inhibition. HepG2 CAGA-GFP TGF-b/SMAD3 reporter, GFP fluorescence, 18 h; TGF-beta stimulated, 500 pg/mL final. Potency, µM (top dose mostly 46.1 µM), for inactives: at the top dose activity, negative = inhibition, most hits filed as inhibitors. hit rate 1.2% among 410,000; also: % is scaled to controls: 0 for no effect and ±100 for the full control effect; nearly all actives have a fitted effect of over 65% in size
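HEPG2 CAGA-GFP reporter cells (1000/well, DMEM with 1% FBS) received compounds, then recombinant TGF-beta at 500 pg/mL final for 18 hours at 37 degrees C. Per-cell GFP summed per well was normalised to unstimulated and stimulated DMSO controls before curve fitting.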
KB-3-1 tox = kills parental KB-3-1 adenocarcinoma cells; KB-3-1 viability, CellTiter-Glo ATP luminescence, 72 h; hit rate 1.4% among 400,000; Potency, µM (top dose mostly 46.1 µM), hits mostly cytotoxic; AID 1347075; also: % is scaled to controls: 0 for no effect and ±100 for the full control effect; nearly all actives have a fitted effect of over 60% in size
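Luminescent ATP read-out (CellTiter-Glo) measures survival of drug-naive KB-3-1 cells after 72 h compound exposure at 37 °C. Titration series was screened from lowest to highest concentration, with DMSO vehicle plates as background controls.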
HepG2 tox = HepG2 cytotoxicity, counter-screen for TGF-b inhibitors; AID 588856; HepG2 CAGA-GFP viability, ATP luminescence, 18 h; hit rate 0.76% among 410,000; Potency, µM (doses to about 46.1 µM), without a hit: at the top dose activity change, negative = cytotoxicity, hits mostly cytotoxic
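HepG2 CAGA-GFP cells (1000/well, DMEM with 1% FBS) received compound, then TGF-beta at 500 pg/mL final, and were incubated 18 hours at 37 degrees C. Viability was read by CellTiter-Glo luminescence. Media-only wells were set as complete cell-killing and DMSO as no toxicity.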
The depositor's hits bear a star; i = inactive; ? = inconclusive; · = not tested or not shown; ! = a repeat was not active; [ ] = remark or other dose. Calls follow the shape of the dose curve; as a rule, active = well fitted curve in the direction sought with a large enough effect; inconclusive = small, poorly fitted or top-dose-only effect, or another doubt; inactive = no such curve, though single readings can be large; an effect the other way counts as inactive or inconclusive. Potency is read from the fitted curve at half-maximal effect.

SMILES	KB-V1 cytotox	ATXN2 expr inh	S2 tox	TGFb inhibitor	KB-3-1 tox	HepG2 tox
CCC(C(=O)Nc1nnc2n1CCS2)c1ccccc1 (stereo not given)	?	4.2%	i	-1.2%	i	2.5%
COc1cc(C(=O)NC2CC3CCCC(C2)N3CC(=O)Nc2ccccc2)cc(OC)c1OC (stereo not given)	i	-9.9%	i	0.0%	i	-9.9%
CS(=O)(=O)N1CCc2cc(S(=O)(=O)Nc3ccc4c(c3)OCCO4)ccc21	20.6µM*	-15.3%	i	?	?	-25.7%
CC1=C(C(=O)N2CCCCCC2)CC(CC(=O)NCc2cccs2)C(=O)N1CCC1=CCCCC1 (stereo not given)	?	-15.1%	?	·	i	·
O=C(C1CCCCC1)N1CCN(c2ccnc3cc(Cl)ccc23)CC1	?	17.8µM*	?	-23.9%	?	-160.2%
COc1cc(C(=O)OCC(=O)NCc2ccc(F)cc2)ccc1OCC(C)C	i	-18.4%	i	3.0%	23.1µM*	-3.7%
CCCn1c(NC(=O)c2cccc(S(=O)(=O)N3CCCC3)c2)nc2ccccc21	16.4µM*	15.8µM*	?	14.1µM*	16.4µM*	-43.7%
Cc1cccc(N2CCN(C(=O)NCc3ccc(Cl)cc3)CC2)c1	8.2µM*	-28.5%	i	17.8%	23.1µM*	-13.3%
COc1cccc(N2CCN(c3ncc4c(n3)CCN(Cc3ccc(Br)cc3)C4)CC2)c1	i	-25.3%	i	?	?	-23.9%
COc1ccc(NS(=O)(=O)c2ccc(OC)c(OC)c2)cc1OC	20.6µM*	-11.1%	i	?	i	4.4%
Clc1ccc(-c2nn3c(-c4cc(-c5ccccc5)n[nH]4)nnc3s2)cc1	?	·	·	-2.8%	i	-9.4%
CC(=O)c1ccc(N2CCN(C(C)C(=O)NC3CCCc4ccccc43)CC2)cc1 (stereo not given)	9.2µM*	-0.8%	i	-20.2%	20.6µM*	-5.0%
C=CC[C@@H](CC(=O)N(CCO)Cc1ccccc1)C(=O)N[C@H](COC(=O)[C@@H](CC=C)CC(=O)OC(C)(C)C)c1ccccc1	?	?	·	?	?	-28.6%
CC1CCN(CC2CCN(C(=O)NCc3ccccc3)CC2)CC1	i	4.3%	i	-0.7%	i	-0.9%
COc1ccccc1OC(C)C(=O)Nc1cccc(-c2nc3ccccc3o2)c1 (stereo not given)	i	?	i	60.7%	i	-22.6%
COC(=O)c1cc(C(=O)c2ccc(Cl)cc2)n2c(=O)/c(=C\N(C)C)sc12	?	0.8%[11.3 µM]	i	-0.6%	8.2µM*	-12.1%
Cc1ccc(-c2[nH]c3ccccc3c2C(C[N+](=O)[O-])c2ccco2)cc1 (stereo not given)	20.6µM*	0.0%	i	?	i	15.8µM*
COC1=CC(=O)c2ccccc2C1=O	?	28.2µM*	i	1.41µM*	16.4µM*	2.24µM*
Cc1cccc(CSc2nnc(CCNC(=O)OC(C)(C)C)o2)c1	?	15.5%	i	-13.0%	i	-32.1%
CC1CN(c2nn3c(=O)c4ccccc4nc3c3ccccc23)CC(C)O1 (stereo not given)	20.6µM*	-21.3%	i	?	?	-14.9%
CCc1ccc(-n2c(=O)c3sc4ccccc4c3n(CC(=O)N(CC)Cc3ccccc3)c2=O)cc1	i	9.0%	?	-3.0%	i	2.1%
Cc1ccc(C)c(N2CCN(S(=O)(=O)c3ccc4[nH]c5c(c4c3)CCCC5)CC2)c1	?	-13.7%	i	12.6µM*	?	-6.8%
O=C(Nc1ncc(SCCN2CCCC2)s1)[C@]1(c2ccc(S(=O)(=O)C3CC3)cc2)C[C@@H]1C1CCCCC1	·	27.3µM*	·	·	·	·
COc1ccc(OC(F)(F)F)cc1CC1(C)C(=O)Nc2cccc(Cl)c21 (stereo not given)	i	?	?	?	i	-92.5%
CCC(C)c1ccc(C(C)NC(=S)NCc2ccc(F)cc2)cc1 (stereo not given)	?	?	i	17.8µM*	?	-22.8%
SMILES	KB-V1 cytotox	ATXN2 expr inh	S2 tox	TGFb inhibitor	KB-3-1 tox	HepG2 tox
COc1ccc(C(=O)c2c(C)oc3ccc(O)cc23)cc1	i	-5.8%	i	?	i	-33.2%
CCOC(=O)Cc1ccc(NS(=O)(=O)c2ccc(SC)cc2)cc1	i	-4.3%	i	-6.6%	i	2.9%
CC(=O)Nc1ccc2nc(-c3ccc(Br)o3)[nH]c2c1	i	39.1%	i	-3.7%	?	-4.3%
NC(=O)c1ncn([C@@H]2O[C@H](CO)[C@@H](O)[C@@H]2O)c1N	·	-13.5%	·	·	·	·
CCc1nc(NCc2ccc3c(c2)OCO3)c2oc3ccccc3c2n1	16.4µM*	-2.7%	i	0.0%	?	-47.4%
COc1ccc(NC(=O)CCC(=O)c2cccs2)cc1S(=O)(=O)Nc1ccc(Cl)cc1	7.31µM*	-36.8%	?	-8.3%	?	-1.8%
O=C(CCCCCCC(=O)Nc1cccnc1)NO	·	347.9%	·	·	·	·
COc1cc(CN2CCOc3ccc(CN4CCC(O)(c5cccnc5)CC4)cc3C2)ccc1F	·	·	i	·	·	·
CCc1cccc(NC(=O)Cn2c(=O)n(Cc3ccccc3)c(=O)c3c2c2cc(OC)ccc2n3C)c1	i	6.7%	i	0.0%	i	-12.4%
COc1cc2c(c(OC)c1OC)-c1ccc(NC(=O)c3ccc(F)cc3)c(=O)cc1[C@@H](NC(C)=O)CC2	i	·	i	?	?	-15.1%
Cc1cccc(OCc2nc(CC(=O)Nc3ccc(C)c(C)c3)cs2)c1	i	-2.4%	i	11.4%	i	-0.3%
CC(C)COc1ccc(C(=O)Nc2ccc(S(=O)(=O)Nc3ncccn3)cc2)cc1	·	·	·	-11.8%	·	4.3%
COc1ccc(C(=O)N2c3ccccc3C(C)(c3ccc(Cl)cc3)CC2(C)C)cc1 (stereo not given)	·	·	·	?	·	-2.8%
O=C(CCS(=O)(=O)c1ccccc1)Nc1nc2cc3c(cc2s1)OCCO3	i	25.0%	i	12.6µM*	i	-87.0%
COc1ccc(OC)c(NC(=O)Nc2cnccn2)c1	i	13.2%	i	-1.1%	i	-6.1%
Cn1c(O)c(N=NC(=O)c2cc(-c3cccs3)nc3ccccc23)c2ccccc21	?	-24.2%	?	?	i	-11.0%
COc1cc(C2c3cc4c(cc3C(O)C3COCC23)OCO4)cc(OC)c1OC (stereo not given)	?	-9.0%	i	9.6%	5.17µM*	-12.9%
COc1ccc(CCNc2ncnc3sc(C(=O)N4CCCCC4)c(C)c23)cc1OC	·	·	i	·	·	·
CCCCCc1cc(=O)oc2c(C(CCN3CCCCC3)c3ccc(OC)cc3)c(OC)cc(OC)c12 (stereo not given)	?	?	31.6µM*	?	?	11.2µM*!
O=C(NCCc1cccs1)c1ccc(Cn2c(SCc3ccccc3)nc3cccnc32)cc1	i	-4.8%	?	-12.6%	i	-38.6%
